About 83,000 compounds went through this panel and 20% of them were active in at least one assay; those are over-represented in the sample as a whole.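 Assay: single dose, 48 h. Readout: percent growth (0 = no net growth; negative = cell death). Active: <10.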 Active and inactive are the calls of the source.
How the values were obtained:
Experiment in all cases: NCI-60 one-dose screen, 48 h (100 = growth as untreated, 0 = no growth, -100 = all killed)
Details in all cases: 10 µM unless noted
HCT-15 colon = tested on: HCT-15 colon
HT29 colon = tested on: HT29 colon
SNB-75 CNS = tested on: SNB-75 CNS
SNB-19 CNS = tested on: SNB-19 CNS
U251 CNS = tested on: U251 CNS
PC-3 prostate = tested on: PC-3 prostate
SK-MEL-5 melanoma = tested on: SK-MEL-5 melanoma
UACC-62 melanoma = tested on: UACC-62 melanoma
LOX IMVI melanoma = tested on: LOX IMVI melanoma
SK-MEL-28 melanoma = tested on: SK-MEL-28 melanoma

Measured: growth

NC(=O)c1c(NC(=O)c2cccc(OC(F)(F)F)c2)sc2c1CCC(=O)C2
inactive: HCT-15 colon 19.2% | HT29 colon 40.3% | SNB-75 CNS 43.6% | SNB-19 CNS 43.1% | U251 CNS 28.7% | PC-3 prostate 21.3% | SK-MEL-5 melanoma 95.4% | UACC-62 melanoma 60.7% | LOX IMVI melanoma 28.5% | SK-MEL-28 melanoma 82.6%

CS(=O)(=O)c1ccc2c(c1)c1c(n2C(=O)c2ccc(Cl)cc2)CCCC1
inactive: HCT-15 colon 25.7% | SNB-19 CNS 34.9% | U251 CNS 19.9% | PC-3 prostate 22.7% | SK-MEL-5 melanoma 25.5% | UACC-62 melanoma 23.8% | LOX IMVI melanoma 40.5% | SK-MEL-28 melanoma 60.9%
active: HT29 colon 5.05% | SNB-75 CNS 5.66%

C[C@@H]1C[C@H]2C(=O)OCC(NC(=O)[C@H](Cc3cc(F)cc(F)c3)NC(=O)Nc3ccc(Cl)cc3F)C(=O)N3CCC[C@H]3C(=O)N3CCCC[C@H]3C(=O)N[C@@H](C)C(=O)N2C1 (stereo not given in full)
inactive: HCT-15 colon 11.1% | HT29 colon 15.6% | SNB-75 CNS 46.8% | SNB-19 CNS 24.4% | U251 CNS 28.8% | PC-3 prostate 17.3% | UACC-62 melanoma 26.7% | SK-MEL-28 melanoma 39.7%
active: SK-MEL-5 melanoma -12.3% | LOX IMVI melanoma 4.29%

O=C(COc1cccc2cccnc12)Nc1ccc(C(=O)/C=C/c2ccc(Cl)cc2)cc1
inactive: HCT-15 colon 70% | HT29 colon 86.5% | SNB-75 CNS 96% | SNB-19 CNS 87.2% | U251 CNS 92.2% | PC-3 prostate 89.2% | SK-MEL-5 melanoma 83.7% | UACC-62 melanoma 72.6% | LOX IMVI melanoma 47.5% | SK-MEL-28 melanoma 101%

CN(C)c1ncc(/C=C2\SC(=S)N(Cc3ccccc3Cl)C2=O)s1
inactive: HCT-15 colon 84.6% | HT29 colon 88.8% | SNB-75 CNS 88.1% | SNB-19 CNS 78.6% | U251 CNS 42% | PC-3 prostate 91.1% | SK-MEL-5 melanoma 101% | UACC-62 melanoma 94.6% | LOX IMVI melanoma 69.2% | SK-MEL-28 melanoma 104%

CCOC(=O)c1c(NCC(=O)Nc2ccc(Br)cc2)sc2c1CCCC2
inactive: HT29 colon 25.7% | SNB-75 CNS 46.2% | SNB-19 CNS 56.7% | PC-3 prostate 55% | SK-MEL-5 melanoma 39.8% | UACC-62 melanoma 46.9% | SK-MEL-28 melanoma 67.6%
active: HCT-15 colon -14.2% | U251 CNS -6.08% | LOX IMVI melanoma 4.11%

IP(CCCSc1n(Cc2ccc3ccccc3c2)c(-c2ccccc2)c(-c2ccccc2)[n+]1Cc1ccc2ccccc2c1)(c1ccccc1)(c1ccccc1)c1ccccc1
active: HT29 colon 2.7% | LOX IMVI melanoma 8%
inactive: HCT-15 colon 94.5% | SNB-75 CNS 43% | SNB-19 CNS 16.6% | U251 CNS 10.3% | PC-3 prostate 32.1% | SK-MEL-5 melanoma 67.6% | UACC-62 melanoma 26.6% | SK-MEL-28 melanoma 32.8%

COc1ccc(NC(=O)Cn2cc(CN3C(=O)c4ccc([N+](=O)[O-])cc4C3=O)nn2)cc1
inactive: HCT-15 colon 98.2% | HT29 colon 109% | SNB-75 CNS 73.9% | SNB-19 CNS 93.6% | U251 CNS 100% | PC-3 prostate 98.6% | SK-MEL-5 melanoma 102% | UACC-62 melanoma 91.3% | LOX IMVI melanoma 97.7% | SK-MEL-28 melanoma 110%

O=C(NNc1nc2cc(F)cc(F)c2n2cccc12)c1ccncn1
inactive: HCT-15 colon 25.3% | HT29 colon 23.8% | SNB-75 CNS 19.3% | SNB-19 CNS 21.9% | PC-3 prostate 33.6% | SK-MEL-28 melanoma 22.9%
active: U251 CNS 9.14% | SK-MEL-5 melanoma -4.3% | UACC-62 melanoma 3.64% | LOX IMVI melanoma 6.37%

CCc1ccc(NC(=O)N[C@@H](Cc2cc(F)cc(F)c2)C(=O)N[C@@H]2C(=O)N3CCC[C@H]3C(=O)N3CCO[C@H](C)[C@H]3C(=O)N[C@@H](CO)C(=O)N3C[C@H](C)C[C@H]3C(=O)O[C@H]2C)c(F)c1
inactive: HCT-15 colon 15.8% | HT29 colon 30.5% | SNB-75 CNS 20.3% | SNB-19 CNS 26.9% | U251 CNS 29% | PC-3 prostate 17.3% | UACC-62 melanoma 26.3% | LOX IMVI melanoma 20.4% | SK-MEL-28 melanoma 43.4%
active: SK-MEL-5 melanoma -2.9%

CCOC(=O)c1nn(-c2ccc(C)cc2)c(=O)c2c(N)c(C#N)c(-c3ccc(OC)cc3)cc12
inactive: HCT-15 colon 99.2% | HT29 colon 99.4% | SNB-75 CNS 67.3% | SNB-19 CNS 91.3% | U251 CNS 103% | PC-3 prostate 94.8% | SK-MEL-5 melanoma 99.9% | UACC-62 melanoma 94.9% | LOX IMVI melanoma 95.5% | SK-MEL-28 melanoma 100%

O=C1Nc2ccc(Cl)cc2/C1=C/c1ccc(OCc2ccc(Br)cc2F)cc1
inactive: HCT-15 colon 102% | HT29 colon 104% | SNB-75 CNS 100% | SNB-19 CNS 100% | U251 CNS 97.4% | PC-3 prostate 93% | SK-MEL-5 melanoma 92.6% | UACC-62 melanoma 93.6% | LOX IMVI melanoma 92.7% | SK-MEL-28 melanoma 105%

CCOC(=O)c1c(NC(=O)c2ccc(F)cc2F)sc2c1CCC(=O)C2
inactive: HCT-15 colon 80.6% | HT29 colon 103% | SNB-75 CNS 94.3% | SNB-19 CNS 67.2% | U251 CNS 53.5% | PC-3 prostate 93.7% | SK-MEL-5 melanoma 98.5% | UACC-62 melanoma 83.4% | LOX IMVI melanoma 80.7% | SK-MEL-28 melanoma 112%

O=c1[nH]c(CNc2ccc(NCc3c(-c4ccccc4)no[n+]3[O-])cc2)nc2c1cnn2-c1ccccc1
inactive: HCT-15 colon 71.2% | HT29 colon 92% | SNB-75 CNS 76.1% | SNB-19 CNS 94% | U251 CNS 85.5% | PC-3 prostate 63.3% | SK-MEL-5 melanoma 39% | UACC-62 melanoma 52.5% | LOX IMVI melanoma 63.6% | SK-MEL-28 melanoma 85.3%

C(=C(\C1=NCCN1)n1cnc2ccccc21)/c1ccc2ccccc2c1
inactive: HCT-15 colon 61.1% | HT29 colon 91.7% | SNB-75 CNS 72.9% | SNB-19 CNS 81.3% | U251 CNS 87.3% | PC-3 prostate 33.5% | SK-MEL-5 melanoma 63% | UACC-62 melanoma 77.2% | LOX IMVI melanoma 71.5% | SK-MEL-28 melanoma 79.4%

O=C(COc1ccc(C2SCC(=O)N2c2ccccc2)cc1)c1ccccc1 (stereo not given)
inactive: HCT-15 colon 97.2% | HT29 colon 105% | SNB-75 CNS 87.5% | SNB-19 CNS 99.4% | U251 CNS 95.8% | PC-3 prostate 80.5% | SK-MEL-5 melanoma 94.4% | UACC-62 melanoma 68.6% | LOX IMVI melanoma 93.3% | SK-MEL-28 melanoma 105%

Cc1ccc(NC(=O)c2cc(/C=C/C(=O)NO)cc(C(F)(F)F)c2)cc1Nc1nccc(-c2cccnc2)n1
active: HT29 colon 7.3% | SNB-75 CNS -5.81% | SNB-19 CNS -0.0394% | U251 CNS -65.1% | SK-MEL-5 melanoma -88% | UACC-62 melanoma -41.3% | LOX IMVI melanoma -68.2% | SK-MEL-28 melanoma -7.78%
inactive: HCT-15 colon 55.2% | PC-3 prostate 18.9%

Cc1cc(-c2ccc3nc(N)sc3c2)nc2ccc3[nH]ncc3c12
active: SNB-75 CNS -12.7%
inactive: HCT-15 colon 33.9% | HT29 colon 21.1% | SNB-19 CNS 39.8% | U251 CNS 29.3% | PC-3 prostate 62.5% | SK-MEL-5 melanoma 26.3% | UACC-62 melanoma 21.9% | LOX IMVI melanoma 43.8% | SK-MEL-28 melanoma 38.4%

COc1ccc(OC)c(NC2=C(Cl)C(=O)C(C)=C(C)C2=O)c1
inactive: HCT-15 colon 94.7% | HT29 colon 105% | SNB-75 CNS 71.7% | SNB-19 CNS 95.3% | U251 CNS 94.1% | PC-3 prostate 77.6% | SK-MEL-5 melanoma 89.6% | UACC-62 melanoma 93.8% | LOX IMVI melanoma 89.1% | SK-MEL-28 melanoma 108%

Cc1ccc(C2CC(c3ccc(Nc4nc(NCCO)nc(Nc5ccc(Cl)cc5)n4)cc3)=Nc3c(N)nc(N)nc3N2)cc1 (stereo not given)
active: HCT-15 colon -81.7% | HT29 colon -90.8% | SNB-19 CNS -90.3% | U251 CNS -96.8% | PC-3 prostate -32.7% | LOX IMVI melanoma -93.9%
inactive: SNB-75 CNS 112% | SK-MEL-5 melanoma 67.5% | UACC-62 melanoma 107% | SK-MEL-28 melanoma 110%

CS(=O)(=O)c1ccc(-c2nn(-c3ccccc3)cc2/C=N/NC(=O)c2ccncc2)cc1
inactive: HCT-15 colon 69.5% | HT29 colon 101% | SNB-75 CNS 89% | SNB-19 CNS 96.5% | U251 CNS 105% | PC-3 prostate 98.2% | SK-MEL-5 melanoma 105% | UACC-62 melanoma 82.4% | LOX IMVI melanoma 101% | SK-MEL-28 melanoma 105%

C#Cc1ccc(NC(=O)c2ccc(/C=C/C(=O)c3nccn3C)cc2)c(F)c1
active: HCT-15 colon 7.76% | U251 CNS 5.03% | LOX IMVI melanoma -60.8%
inactive: HT29 colon 15.8% | SNB-75 CNS 17.7% | SNB-19 CNS 23% | PC-3 prostate 29.9% | SK-MEL-5 melanoma 60.5% | UACC-62 melanoma 29.9% | SK-MEL-28 melanoma 84%

Cc1ccc(-c2cc3nc(C(Cl)Cl)nc(-c4ccccc4)n3n2)cc1
inactive: HCT-15 colon 75.6% | HT29 colon 74.9% | SNB-75 CNS 99.3% | SNB-19 CNS 74.1% | U251 CNS 66.8% | PC-3 prostate 79.3% | SK-MEL-5 melanoma 92.2% | UACC-62 melanoma 91.9% | LOX IMVI melanoma 109% | SK-MEL-28 melanoma 101%

CCOC(=O)c1c(NCC(=O)Nc2cccc([N+](=O)[O-])c2)sc2c1CCCC2
active: HCT-15 colon -42.4% | HT29 colon -71.5% | SNB-75 CNS -48.6% | SNB-19 CNS -17.3% | U251 CNS -26.5% | PC-3 prostate -34% | SK-MEL-5 melanoma -98.4% | UACC-62 melanoma -90.3% | LOX IMVI melanoma -73% | SK-MEL-28 melanoma -80.2%

COc1cc2oc(-c3cccc(NC(=O)c4cc(NC(=O)[C@H](C)N)ccc4Cl)c3)cc(=O)c2c(OC)c1OC
inactive: HCT-15 colon 79.8% | HT29 colon 115% | SNB-75 CNS 96.1% | SNB-19 CNS 88.8% | U251 CNS 95.3% | PC-3 prostate 81.2% | SK-MEL-5 melanoma 86% | UACC-62 melanoma 89.3% | LOX IMVI melanoma 80.9% | SK-MEL-28 melanoma 106%

CSc1ccc(/C(=N/N=C(N)N)c2ccccc2)cc1
inactive: HCT-15 colon 12.4% | HT29 colon 17% | SNB-19 CNS 29% | U251 CNS 29.2% | PC-3 prostate 35.4% | SK-MEL-5 melanoma 17.7% | UACC-62 melanoma 44% | LOX IMVI melanoma 13% | SK-MEL-28 melanoma 65.5%
active: SNB-75 CNS 6.66%

Cn1ccnc1C(=O)/C=C/c1ccc(C(=O)Nc2ccc(NC(=O)CCNC(=O)c3csc(Br)n3)cc2)cc1
inactive: HCT-15 colon 28.6% | HT29 colon 13.2% | SNB-75 CNS 71.2% | SNB-19 CNS 60.6% | U251 CNS 23.9% | PC-3 prostate 48% | SK-MEL-5 melanoma 98.8% | UACC-62 melanoma 68.3% | LOX IMVI melanoma 11.5% | SK-MEL-28 melanoma 89.3%

From PubChem BioAssay (NCI)
